Drawing on PubChem BioAssay (NCI), this text covers growth for eight compounds.

About 83,000 compounds went through this panel and 20% of them were active in at least one assay; those are over-represented in the sample as a whole.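 For each line, cells grew in 96-well plates with the test compound present at a single concentration for 48 hours.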 A number with no mark means an inactive call. The source made the active and inactive calls. Rule for the calls: active = growth percent below 10; inactive = the rest.

Some test systems named below: SR leukemia; RPMI-8226 leukemia; OVCAR-8 ovarian; OVCAR-5 ovarian; OVCAR-4 ovarian; SK-OV-3 ovarian; IGROV1 ovarian; OVCAR-3 ovarian; HS 578T breast; NCI/ADR-RES ovarian; T-47D breast; BT-549 breast; MDA-MB-435 melanoma; SW-620 colon; MCF7 breast; HCT-116 colon; HCC-2998 colon; KM12 colon.
Holding throughout (assay): NCI-60 one-dose screen, 48 h (100 = growth as untreated, 0 = no growth, -100 = all killed)
Details in all cases: 10 µM unless noted

Regarding `COc1ccc(Oc2ccc(/C=N/NC(=O)CSc3nc4ccccc4c(=O)n3-c3ccc(Cl)cc3)cc2)cc1`, the growth with SR leukemia was 72.8%; in the experiment with RPMI-8226 leukemia, 85.1%; in the experiment on OVCAR-8 ovarian, 85.7%; with OVCAR-5 ovarian it was 81.2%; with OVCAR-4 ovarian, 72.5%; with SK-OV-3 ovarian, 66.3%. For the same compound, the growth with IGROV1 ovarian was 48.7%; in the experiment with OVCAR-3 ovarian, -56.8% (active); in the experiment on HS 578T breast, -4.46% (active); in the experiment on NCI/ADR-RES ovarian it was 51.1%; with T-47D breast, 37.8%; in the experiment with BT-549 breast, 89.4%. Also, the growth was 87.7% in the experiment with MDA-MB-435 melanoma; 44.4% with SW-620 colon; 49.3% in the experiment on MCF7 breast; 13.3% in the experiment on HCT-116 colon; 83.3% in the experiment with HCC-2998 colon; 77.2% in the experiment with KM12 colon.

For `COc1ccc(C2CC(c3cccc(Nc4nc(Cl)nc5cc(OC)c(OC)cc45)c3)=Nc3c(N)nc(N)nc3N2)cc1` (centres undefined), the growth in the experiment on SR leukemia was 3.81% (active); in the experiment on RPMI-8226 leukemia, 38.4%; in the experiment on OVCAR-8 ovarian it was 70.1%; in the experiment with OVCAR-5 ovarian, 111%; in the experiment on OVCAR-4 ovarian it was 96.6%; with SK-OV-3 ovarian, 121%. Also, the growth with IGROV1 ovarian is 92.5%; in the experiment with OVCAR-3 ovarian, 75.3%; in the experiment on HS 578T breast it was 94.4%; with NCI/ADR-RES ovarian, 92.3%; in the experiment on T-47D breast, 81.7%; with BT-549 breast, 81.4%. In addition, the growth was 83.5% in the experiment with MDA-MB-435 melanoma; 74% in the experiment with SW-620 colon; 74.4% with MCF7 breast; 46.3% in the experiment on HCT-116 colon; 83.4% with HCC-2998 colon; 57.1% with KM12 colon.

Consider `O=S(=O)(NCCNc1nccc(-n2cnc3ccccc32)n1)c1ccc(Br)cc1`, for which the growth is 75.1% in the experiment on SR leukemia; 79.7% with RPMI-8226 leukemia; 95.6% in the experiment with OVCAR-8 ovarian; 94% with OVCAR-5 ovarian; 82.2% in the experiment with OVCAR-4 ovarian; 99.9% in the experiment on SK-OV-3 ovarian. In addition, the growth in the experiment with IGROV1 ovarian was 90.7%; with OVCAR-3 ovarian it was 103%; in the experiment on HS 578T breast it was 85.7%; with NCI/ADR-RES ovarian it was 97.6%; in the experiment on T-47D breast, 59.1%; in the experiment with BT-549 breast, 115%. The growth with MDA-MB-435 melanoma was 108%; in the experiment with SW-620 colon it was 110%; with MCF7 breast it was 78.4%; with HCT-116 colon it was 99.8%; with HCC-2998 colon, 103%; with KM12 colon, 85.4%.

Consider `Fc1ccc(-c2cc3nc(C(Cl)Cl)nc(-c4ccc(F)cc4)n3n2)cc1`, for which the growth was 3.96% (active) in the experiment with SR leukemia; 3.43% (active) in the experiment with RPMI-8226 leukemia; 11.8% in the experiment with OVCAR-8 ovarian; -14.3% (active) in the experiment on OVCAR-5 ovarian; -9.54% (active) in the experiment with OVCAR-4 ovarian; -29.2% (active) with SK-OV-3 ovarian. Besides, the growth in the experiment on IGROV1 ovarian is 31.4%; in the experiment with OVCAR-3 ovarian, -31.7% (active); with HS 578T breast, -1.86% (active); in the experiment on NCI/ADR-RES ovarian, 19.4%; with T-47D breast it was 34.3%; in the experiment with BT-549 breast it was 47%. Further, the growth in the experiment on MDA-MB-435 melanoma is 14.6%; in the experiment on SW-620 colon it was -29.3% (active); with MCF7 breast, 24.2%; in the experiment on HCT-116 colon, 4.72% (active); with HCC-2998 colon it was -45.8% (active); in the experiment with KM12 colon, -12.5% (active).

As for `CCc1cccc2c3c(sc12)C(c1ccc(Cl)cc1)C(C#N)=C(/N=C/c1ccc(Cl)cc1)O3` (centres undefined), the growth with SR leukemia was 13.9%; in the experiment on RPMI-8226 leukemia, 8.79% (active); in the experiment with OVCAR-8 ovarian, 28.1%; in the experiment with OVCAR-5 ovarian it was 32.9%; with OVCAR-4 ovarian, 79.1%; in the experiment with SK-OV-3 ovarian it was 55.4%. In addition, the growth with IGROV1 ovarian was 28.1%; in the experiment with OVCAR-3 ovarian it was -14.2% (active); in the experiment with HS 578T breast it was 8.08% (active); in the experiment on NCI/ADR-RES ovarian it was 5.33% (active); with T-47D breast, 25.7%; with BT-549 breast, 51.7%. In addition, the growth was -58.4% (active) with MDA-MB-435 melanoma; 29.3% in the experiment with SW-620 colon; 15.8% in the experiment with MCF7 breast; 22.2% in the experiment with HCT-116 colon; 7.72% (active) in the experiment with HCC-2998 colon; 13.2% with KM12 colon.

As for `CN1CCN(c2ccc(/C=N/n3cnc4oc(-c5ccccc5)cc4c3=N)cc2)CC1`, the growth in the experiment with SR leukemia is 36.6%; in the experiment on RPMI-8226 leukemia, 87.9%; in the experiment with OVCAR-8 ovarian it was 96.1%; in the experiment on OVCAR-5 ovarian, 76.2%; with OVCAR-4 ovarian, 83.1%; in the experiment on SK-OV-3 ovarian it was 71.3%. The growth in the experiment on IGROV1 ovarian is 36.7%; in the experiment with OVCAR-3 ovarian, 90.2%; with HS 578T breast, 63.8%; in the experiment on NCI/ADR-RES ovarian it was 81.3%; in the experiment with T-47D breast it was 84.1%; in the experiment with BT-549 breast, 89.7%. The growth in the experiment with MDA-MB-435 melanoma is 94.7%; with SW-620 colon it was 94%; with MCF7 breast, 81.1%; in the experiment with HCT-116 colon, 73.9%; in the experiment on HCC-2998 colon it was 101%; in the experiment with KM12 colon, 63.7%.

In the case of `O=C(CN1CCN(c2cc(=O)[nH]c3ccc(F)cc23)CC1)Nc1ccc(Cl)cc1`, the growth is 84.3% in the experiment on SR leukemia; 104% in the experiment on RPMI-8226 leukemia; 33.3% in the experiment on OVCAR-8 ovarian; 86.2% with OVCAR-5 ovarian; 29.7% with OVCAR-4 ovarian; 65.1% in the experiment with SK-OV-3 ovarian. Moreover, the growth was 67.1% with IGROV1 ovarian; 60.5% with OVCAR-3 ovarian; 34.6% in the experiment with HS 578T breast; 76% in the experiment on NCI/ADR-RES ovarian; 66.3% in the experiment on T-47D breast; 47.6% with BT-549 breast. In addition, the growth with MDA-MB-435 melanoma is 96%; in the experiment on SW-620 colon, 93.8%; with MCF7 breast, 58.8%; in the experiment on HCT-116 colon, 57.6%; with HCC-2998 colon, 92.3%; with KM12 colon, 91.6%.

Turning to `Cc1cc2nc(C(Cl)Cl)nc(-c3cccs3)n2n1`, the growth was 48.3% in the experiment with SR leukemia; -23.4% (active) in the experiment on RPMI-8226 leukemia; 35% in the experiment on OVCAR-8 ovarian; 3.63% (active) in the experiment with OVCAR-5 ovarian; 14.9% in the experiment with OVCAR-4 ovarian; 14.7% in the experiment on SK-OV-3 ovarian. Moreover, the growth with IGROV1 ovarian was 43.2%; with OVCAR-3 ovarian, -30.9% (active); in the experiment with HS 578T breast, 3.9% (active); in the experiment with NCI/ADR-RES ovarian, 13.7%; with T-47D breast, 30.6%; in the experiment with BT-549 breast, 74.1%. Moreover, the growth in the experiment with MDA-MB-435 melanoma was 26.3%; in the experiment with SW-620 colon, 10.9%; in the experiment with MCF7 breast it was 12.1%; with HCT-116 colon it was 12.2%; with HCC-2998 colon, -54.4% (active); in the experiment with KM12 colon it was -26.4% (active).
